These results are taken from PubChem BioAssay AID624330 (Southern Research Specialized Biocontainment Screening …, 2012).

Molecules are shown by their SMILES. The whole screen tested about 340,000 compounds, of which about 2,100 (0.62%) were called active.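 Rule for the calls: active = first-screen hits whose inhibition reached a set limit at any dose in the follow-up dose series; inconclusive = inhibition above the set first-screen limit but never retested; inactive = the rest.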 These entries were drawn from the full list. Potency and affinity values are given separately.

For orientation: inhibition means the relative decrease from the control value, in per cent.

For the experiment, the target named is Rac GTPase-activating protein 1 (Homo sapiens) (UniProt Q9H0H5). As to the kind of experiment: MgcRacGAP GTPase-activating activity inhibitors, confirmation, biochemical, ADP Hunter fluorescence, primary and confirmatory (AID 624330).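 Note: fluorescence reports GDP produced by GAP-driven GTP hydrolysis.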 As to conditions: MgcRacGAP-stimulated Rac1 GTP hydrolysis, at 30 µM, active compounds read high, GST-tagged Rac1 F28L mutant substrate.
Sequence of Rac GTPase-activating protein 1 (Homo sapiens) (Q9H0H5 whole entry, looked up): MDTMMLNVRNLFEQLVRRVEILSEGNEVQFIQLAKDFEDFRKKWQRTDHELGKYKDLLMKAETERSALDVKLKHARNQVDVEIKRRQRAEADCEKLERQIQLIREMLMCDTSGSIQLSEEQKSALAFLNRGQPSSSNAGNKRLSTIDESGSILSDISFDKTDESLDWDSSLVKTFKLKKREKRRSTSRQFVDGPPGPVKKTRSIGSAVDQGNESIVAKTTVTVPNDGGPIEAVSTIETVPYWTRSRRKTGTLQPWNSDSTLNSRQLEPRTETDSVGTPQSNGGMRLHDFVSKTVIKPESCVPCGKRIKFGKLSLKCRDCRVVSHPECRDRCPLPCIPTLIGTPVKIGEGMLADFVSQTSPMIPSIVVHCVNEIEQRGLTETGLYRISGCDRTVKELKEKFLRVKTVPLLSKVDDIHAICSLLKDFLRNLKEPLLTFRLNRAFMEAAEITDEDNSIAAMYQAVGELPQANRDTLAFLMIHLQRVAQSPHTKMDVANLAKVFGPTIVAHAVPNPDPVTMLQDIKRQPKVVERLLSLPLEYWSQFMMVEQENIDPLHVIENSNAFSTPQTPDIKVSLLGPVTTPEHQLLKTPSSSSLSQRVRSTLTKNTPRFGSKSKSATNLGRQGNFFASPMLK
With `CC(=O)Oc1ccc2c3c(c(=O)oc2c1C)CCCC3`, the inhibition was 4.5% (inactive).
As to `Cc1c(O)ccc2c3c(c(=O)oc12)CCC(C)C3` (stereo unspecified), the inhibition was 29.3% (inactive).
In the case of `CCOC(=O)CSc1nc2c(sc(=S)n2-c2ccccc2OC)c(=O)n1-c1ccccc1OC`, the inhibition was 3.56% (inactive).
Consider `COc1ccc(CCN(C)CC(O)COc2ccc(C(C)=O)cc2OC)cc1OC` (stereo unspecified), for which the inhibition is 16.6% (inactive).
For `COc1cc(C(C)=O)ccc1OCC(O)CNCC(O)c1ccccc1` (stereo unspecified), the inhibition was 20.6% (inactive).
`CC(=O)Nc1ccc(CN2CCCC(CCC(=O)NCc3ccccc3F)C2)cc1` (stereo unspecified): the inhibition is 3.48% (inactive).
`CCN1CCN(CCNC(=O)C2CCCN(Cc3nc(-c4cccc(Cl)c4)oc3C)C2)CC1` (stereo unspecified): the inhibition was 5.46% (inactive).
`O=C(c1cccc(C(=O)N2CCN(Cc3ccccc3)CC2)c1)N1CCN(Cc2ccccc2)CC1`: the inhibition is 9.35% (inactive).
With `O=C(c1cccs1)N1CCN(Cc2cccnc2)CC1`, the inhibition was 30.4% (inactive).
As to `O=C(c1cccc(Cl)c1)N1CCN(Cc2ccc3c(c2)OCO3)CC1`, the inhibition is 7.04% (inactive).
For the compound `O=C(c1cccs1)N1CCN(Cc2ccccc2)CC1`, the inhibition is 7.61% (inactive).
Consider `CCSc1nnc(-c2cccc(S(=O)(=O)N(C)C)c2)n1-c1cc(OC)ccc1OC`, for which the inhibition was 1.21% (inactive).
Under `Cc1ccc(OCCCC(=O)N(C)CC(=O)Nc2ccccc2Cl)cc1` stands 2.87% (inactive); under `CC(C)[C@H](NC(=O)c1ccco1)C(=O)Nc1ccc(N2CCCCCC2)cc1`, 9.75% (inactive); under `O=C(c1ccccc1)c1c[nH]c(C(=O)NCc2cccnc2)c1`, -1.95% (inactive).
With `COc1ccc2c(c1)CCc1c(C(=O)N(C)c3ccccc3)noc1-2`, the inhibition is 7.96% (inactive).
In the case of `Cc1sccc1/C=N/NC(=O)c1ccco1` it was 3.82% (inactive); in that of `Cc1ccsc1/C=C(\C#N)C(=O)NCc1ccco1`, 2.06% (inactive); in that of `Cc1c(O)ccc(/C(Cc2ccc3ccccc3n2)=N\N)c1O`, 14.8% (inactive).
On to `CC(=O)Oc1ccc(C(=O)Cc2ccc3ccccc3n2)c(O)c1C`, for which the inhibition was -0.13% (inactive).
On to `O=C(NCC1CCCO1)c1cnn2c(C(F)F)cc(C3CC3)nc12` (stereo unspecified), for which the inhibition is -0.05% (inactive).
In the case of `CCC(CO)Oc1cc(NCc2cccc(F)c2)c2ncn(C(C)C)c2c1` (stereo unspecified) it was 6.74% (inactive).
In the case of `COc1cc(/C=C/C(=O)OCC(=O)N2CCCCCC2)ccc1OCC#N`, the inhibition is 3.21% (inactive).
As for `Nc1ccccc1N1CCN(C(=O)c2ccccc2)CC1`, the inhibition is 12.8% (inactive).
Take `COc1ccc(OCc2cc(C(=O)NC(C)c3nc(C)cs3)no2)c(Cl)c1` (stereo unspecified): the inhibition was 7.35% (inactive).
For `Brc1ccc(-c2ccccc2)cc1`, the inhibition is 1.25% (inactive).
Turning to `Oc1c(Br)cc(C2N=C(c3ccccc3)NO2)cc1Br` (stereo unspecified), the inhibition was -1.87% (inactive).
`C/C(=N\NC(=O)CNC(=O)c1ccccc1F)c1ccco1`: the inhibition is 2.16% (inactive).
Under `CCN(CC)c1ccc(NC(=O)COC(=O)c2cccs2)cc1` stands 21.8% (inactive).
In the case of `CN(CC(=O)Nc1cc(Cl)cc(Cl)c1)Cc1cccs1`, the inhibition was 3.5% (inactive).
In the case of `CCCOC(=O)c1ccc(NC(=O)CN(C)Cc2cccs2)cc1` it was 10.3% (inactive).
For the compound `O=C(COC(=O)CNC(=O)c1cccs1)Nc1ccccc1C(F)(F)F`, the inhibition is 8.33% (inactive).
With `CCOc1ccc(NC(=O)COC(=O)Cc2ccsc2)cc1`, the inhibition is 2.81% (inactive).
Turning to `Cc1ccc(NC(=O)COC(=O)CCC(=O)c2cccs2)cc1`, the inhibition was 6.66% (inactive).
With `CC(=O)c1ccc(NC(=O)COC(=O)Cc2ccsc2)cc1`, the inhibition is 8.16% (inactive).
With `COc1ccc(NC(=O)COC(=O)CNC(=O)c2cccs2)cc1Cl`, the inhibition was 2.23% (inactive).
`CCCCC[C@H]1CN(Cc2ccccc2)C(=O)[C@@H]1CC(=O)NCc1ccccc1`: the inhibition was 8.29% (inactive).
On to `Cc1cccc(OCC(=O)Nc2nnc(S(=O)(=O)N3CCCCCC3)s2)c1`, for which the inhibition is 9.88% (inactive).
Consider `Cc1[nH]c(C)c(S(=O)(=O)NCc2ccco2)c1C(=O)N1CCCCC1`, for which the inhibition is 16.2% (inactive).
As to `COc1ccccc1NC(=O)c1ccc[n+]([O-])c1`, the inhibition is 4.42% (inactive).
Consider `Cc1cc(F)ccc1S(=O)(=O)Nc1ncnc2sccc12`, for which the inhibition is -6.18% (inactive).
On to `COc1ccc(CNC(=O)O[C@@H]2C[C@H]3C(=O)N(c4ccccc4)C(=O)[C@H]3[C@@]3(CN(S(=O)(=O)c4ccc(C)cc4)C[C@H]3C)[C@@H]2O)cc1OC`, for which the inhibition was 13.3% (inactive).
As to `Cc1cn([C@@H](CCCCNC(=O)OC(C)(C)C)C(=O)NCCCCCCCCCCC(=O)N2CCN(C(=O)OC(C)(C)C)CC2)nn1`, the inhibition was 3.56% (inactive).
In the case of `CCN(CC)c1ccc(NC(=O)COC(=O)CSc2ccc(Br)cc2C)cc1` it was 7.43% (inactive); in that of `Cc1ccccc1SCC(=O)OCC(=O)NCCNC(=O)COC(=O)CSc1ccccc1C`, 2.21% (inactive).
Turning to `O=C(Cn1ccc(C(F)(F)F)n1)N=Nc1c(O)[nH]c2ccccc12`, the inhibition was 4.76% (inactive).
On to `CCc1ccc(S(=O)(=O)NCCc2cn3cccc(C)c3n2)s1`, for which the inhibition was 4.85% (inactive).
Consider `COc1ccc(N=Cc2sc3ccccc3c2Cl)cc1`, for which the inhibition was 11% (inactive).
Under `O=[N+]([O-])c1ccc(O)c(N=Cc2sc3ccccc3c2O)c1` stands 27.9% (inactive).
Consider `Cc1ccc(O)c(N=Cc2ccc(C)s2)c1`, for which the inhibition is -11.5% (inactive).
Turning to `Oc1c(C=Nc2ccc(Cl)cn2)sc2ccccc12`, the inhibition is 8.33% (inactive).
Regarding `CN(C)C(=O)CSc1nc(-c2ccccc2)c(-c2ccccc2)o1`, the inhibition was 2.82% (inactive).
Under `COc1ccc(C(=O)Oc2ccc3c(c2)OCO3)cc1OC` stands 7.69% (inactive); under `O=C(Nc1ccc2c(c1)OCCO2)c1ccc(Br)c(S(=O)(=O)N2CCOCC2)c1`, -4.87% (inactive); under `COc1ccc(OC(=O)c2ccc(OC)c(S(=O)(=O)N3CCOCC3)c2)cc1`, 22.8% (inactive).
As for `O=C(Oc1ccc(OC(=O)c2ccncc2)cc1)c1ccncc1`, the inhibition was 5.17% (inactive).
Consider `COc1ccc(CCN2C(=O)c3ccccc3NC2c2cc(Cl)c(O)c(OC)c2)cc1` (stereo unspecified), for which the inhibition is 7.25% (inactive).
On to `COC(=O)c1c(NC(=O)CC2SC(N)=NC2=O)sc(C)c1C` (stereo unspecified), for which the inhibition was -4.36% (inactive).
As to `Nc1cc2c(cc1Cl)N(Cc1ccccc1)C(=O)CO2`, the inhibition was 4.01% (inactive).
As for `Cc1cc2c(NCC(C)O)ncnc2s1` (stereo unspecified), the inhibition was 8.37% (inactive).
For `CSCC(=O)N1CCCC(N2CCN(c3ccc(F)cc3)CC2)C1` (stereo unspecified), the inhibition is 15.7% (inactive).
